Records with an inconclusive call do not appear. Activity calls are given as the source filed them. The call rests on the fitted dose curve; in most records, active means well fitted inhibition curve with a large enough effect; inconclusive means small, poorly fitted or top-dose-only effect; inactive means flat fitted curve, though single readings scatter.
What was measured:
Test in all cases: qHTS profiling for inhibitors of Plasmodium falciparum proliferation (AID 504749); further: nearly all actives have a fitted effect of over 60% in size
Details in all cases: P. falciparum in erythrocytes, SYBR Green DNA, 72 h; series mostly up to 28.7 µM
[1] = tested on: AS120
Method in brief: (§1)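 P. falciparum-infected erythrocytes (0.3% parasitemia, 2.5% hematocrit final) were exposed to compounds for 72 h at 37 C in 5% CO2, then lysed with SYBR Green buffer overnight at room temperature; parasite DNA fluorescence was normalized to artemisinin and DMSO controls.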

[2] = tested on: ATS189
Method in brief: as §1

[3] = tested on: ATS95
Method in brief: as §1

[4] = tested on: CP191
Method in brief: as §1

[5] = tested on: CP237
Method in brief: as §1

[6] = tested on: CP247
Method in brief: as §1

[7] = tested on: CP265
Method in brief: as §1

[8] = tested on: CP266
Method in brief: as §1

[9] = tested on: CP268
Method in brief: as §1

[10] = tested on: CP269
Method in brief: as §1

[11] = tested on: CP305
Method in brief: as §1

[12] = tested on: CP325
Method in brief: as §1

[13] = tested on: DIV30
Method in brief: as §1

[14] = tested on: ECU
Method in brief: as §1

[15] = tested on: HB3
Method in brief: as §1

[16] = tested on: P94_40
Method in brief: as §1

[17] = tested on: PAD
Method in brief: as §1

[18] = tested on: PC26
Method in brief: as §1

[19] = tested on: PC49
Method in brief: as §1

[20] = tested on: TAB113
Method in brief: as §1

Measured: Potency

C[C@]12CC[C@H]3c4ccc(O)cc4CC[C@@H]3[C@H]1CC[C@@H]2OP(=O)(O)O
inactive: all assays above

N[C@@H](Cc1ccccc1)C(=O)O
inactive: all assays above

CC1(C)[C@@H]2CC[C@]1(C)[C@@H](OC(=O)CSC#N)C2
inactive: all assays above
